# The campaign covered roughly 310,000 compounds. About 14,000 (4.5%) showed an effect of 50% or more. Effects have a minus sign here. The entries come from a sample that favours strong results as a whole.
# Molecular target: human ether-à-go-go-related gene (hERG) potassium channel (human, UniProt Q12809)
# Experiment: primary screen, population patch clamp on CHO cells stably expressing hERG; higher = less effect of the substance
# 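Further: peak tail current of the secondary pulse compared with the same well before compound.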
# Chain of human ether-à-go-go-related gene (hERG) potassium channel (Q12809 whole entry, looked up): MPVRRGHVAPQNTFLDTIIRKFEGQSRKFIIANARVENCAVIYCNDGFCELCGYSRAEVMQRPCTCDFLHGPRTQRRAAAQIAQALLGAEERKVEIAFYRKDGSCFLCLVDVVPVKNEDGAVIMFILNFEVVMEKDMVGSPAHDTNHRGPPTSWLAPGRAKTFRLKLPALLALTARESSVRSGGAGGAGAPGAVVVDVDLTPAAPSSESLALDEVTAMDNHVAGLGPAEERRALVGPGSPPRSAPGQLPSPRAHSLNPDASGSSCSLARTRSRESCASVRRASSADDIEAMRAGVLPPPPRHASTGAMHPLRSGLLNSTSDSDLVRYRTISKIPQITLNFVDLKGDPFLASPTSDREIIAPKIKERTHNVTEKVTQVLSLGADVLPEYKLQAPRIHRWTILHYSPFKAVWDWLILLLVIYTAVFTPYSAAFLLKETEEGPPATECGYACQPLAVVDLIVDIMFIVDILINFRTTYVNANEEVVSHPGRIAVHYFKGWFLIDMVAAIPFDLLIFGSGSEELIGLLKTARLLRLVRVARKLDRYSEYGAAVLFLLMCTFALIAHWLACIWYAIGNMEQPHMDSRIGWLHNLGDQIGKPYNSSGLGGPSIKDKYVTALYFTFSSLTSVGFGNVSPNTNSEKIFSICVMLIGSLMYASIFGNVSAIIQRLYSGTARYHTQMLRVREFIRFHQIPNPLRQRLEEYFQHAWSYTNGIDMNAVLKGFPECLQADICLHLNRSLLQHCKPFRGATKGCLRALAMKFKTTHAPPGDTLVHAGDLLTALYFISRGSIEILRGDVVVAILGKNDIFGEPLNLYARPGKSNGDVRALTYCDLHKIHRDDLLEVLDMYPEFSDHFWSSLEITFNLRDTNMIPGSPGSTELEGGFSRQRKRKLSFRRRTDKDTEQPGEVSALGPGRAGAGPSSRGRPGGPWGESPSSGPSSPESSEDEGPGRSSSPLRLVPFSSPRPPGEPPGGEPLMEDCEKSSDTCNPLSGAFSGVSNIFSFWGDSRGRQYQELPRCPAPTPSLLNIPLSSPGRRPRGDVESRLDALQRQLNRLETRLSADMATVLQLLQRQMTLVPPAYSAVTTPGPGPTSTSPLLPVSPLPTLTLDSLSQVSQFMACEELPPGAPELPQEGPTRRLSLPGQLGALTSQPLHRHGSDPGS
row,SMILES,"hERG current change (%, negative = inhibition) at 10uM [%]"
1,CCOC(=O)C1C(=O)NC(c2ccccc2)=NC1c1ccc(OC)cc1 (stereo not drawn),-12.2
2,Cc1c(C)c2ccc(OCC(=O)NC3CCN(Cc4ccccc4)CC3)c(C)c2oc1=O,-42.7
3,COc1cccc(NC(=O)c2ccc(S(=O)(=O)NCc3cccnc3)cc2)c1,-0.62
4,CC(=O)NCCC(=O)Nc1cc(S(=O)(=O)N2CCOCC2)ccc1Oc1ccccc1,-8.45
5,Cc1nc(-c2ccc(Cl)cc2)sc1C1(C)CC(c2ccc(OC(F)(F)F)cc2)=NO1 (stereo not drawn),10.3
6,O=c1c2c3c(sc2nc2n1CCCCC2)C(O)CCC3 (stereo not drawn),3.27
7,Cc1ccc(N(CC(O)CN2CCCC2)S(=O)(=O)c2ccccc2)cc1 (stereo not drawn),-68.2
8,CCCCCCCC1CC(/C(C)=N/NC(N)=O)OC1=O (stereo not drawn),-45.3
9,O=S(=O)(N/N=C/c1ccc(N2CCOCC2)cc1)c1ccc(Br)cc1,15.1
10,C=CCOc1cccc(C2C(C(=O)c3ccc(C)o3)=C(O)C(=O)N2c2nccs2)c1 (stereo not drawn),7.99
11,COc1cc2c(OC(C)=O)c3c(c(-c4ccc5c(c4)OCO5)c2cc1OC)C(=O)OC3,15.4
12,Cc1ccc(S(=O)(=O)Nc2cccc(C(=O)N3CCCC3)c2)cc1F,-0.933
13,CN1CCc2c1nc1ccccc1c2NC(=O)CN1CCCC1,-1.61
14,CN(c1ccc(C(=O)N2CCOCC2)cc1)S(=O)(=O)c1ccc(Cl)cc1,-34.2
15,Cc1ccc(S(=O)(=O)Nc2cccc(C(=O)NC3CCN(Cc4ccccc4)CC3)c2)cc1F,-80.6
16,CCN(CC)Cc1ccccc1Sc1ccccc1.O=C(O)/C=C\C(=O)O,-53.3
17,Cc1ccc(SCC(=O)OCC(=O)N(C)C2CCS(=O)(=O)C2)cc1C (stereo not drawn),-11.5
18,c1ccc2c(c1)CCN(Cc1nnnn1Cc1ccc3c(c1)OCO3)C2,-3.1
19,OCCC1CN(CC#Cc2ccccc2)CCN1Cc1ccccc1F (stereo not drawn),-7.93
20,COC(=O)c1ccc(/C=C/c2c(-c3ccc(OC)cc3)oc3ccccc23)cc1,7.39
21,COc1ccc(OC)c(NC(=O)Cn2c(CCC(=O)O)ccc2-c2ccccc2)c1,-5.33
22,O=c1ccn(Cc2ccc(F)cc2)c2ccnc(C(F)(F)F)c12,-25.9

row,SMILES,"hERG current change (%, negative = inhibition) at 10uM [%]"
1,Cn1c(N)c(C(=O)COC(=O)CCCc2nc3ccccc3s2)c(=O)n(C)c1=O,9.03
2,CCc1ccc(N(C(=O)c2csnn2)C(C(=O)NC(C)(C)CC)c2ccccn2)cc1 (stereo not drawn),-54.3
3,CC1CN(C(=O)c2ccc(CNS(=O)(=O)c3cccc(C(F)(F)F)c3)cc2)CC(C)O1 (stereo not drawn),9.72
4,CCOC(=O)CC(=O)Nc1ccc(Br)cc1C(=O)O,-11.3
5,O=C(Nc1ncccc1O)c1ccc(Cl)c(S(=O)(=O)N2CCCCC2)c1,-16.1
6,O=C(Cn1nc(CNc2ccc(Cl)cc2)[n+]2c1CCCCC2)c1ccc(Cl)cc1.[Br-],-8.17
7,CSc1nnc2c(n1)OC(c1cccn1C)N(C(C)=O)c1ccccc1-2 (stereo not drawn),-10.1
8,Cc1ccc(C)c(Cn2nnc3c(=O)[nH]c(C4CCCN(C(=O)C5CCCCC5)C4)nc32)c1 (stereo not drawn),-51.5
9,Cc1ccc(C(=O)N(C)Cc2ccccc2)cc1S(=O)(=O)N1CCOCC1,-12.8
10,CCOC(=O)COn1c(-n2nc(C)cc2C)nc2ccccc2c1=O,0.487
11,CN(CC(=O)Nc1ccccc1Br)C(=O)CCC1CCCC1,9.57
12,Cc1onc(-c2ccccc2)c1C(=O)N(C)CCc1ccccn1,7.12
13,COc1ccccc1C1N(c2cc(Cl)ccc2OC)C(=O)C2CCCN21 (stereo not drawn),1.23
14,Cc1oc(-c2ccccc2Cl)nc1CSCC(=O)N1CCCC1,-19.9
15,COCCOC1CCN(C(=O)c2cc(COc3ccc(-n4cncn4)cc3)on2)CC1,-22.8
16,CC(=O)n1cc([C@H]2C=C(C(=O)N3CCN(Cc4ccccc4)CC3)O[C@@H](OCc3ccc(CO)cc3)C2)c2ccccc21,-24
17,CCOC(=O)c1cccc(N2C(=O)c3ccccc3S2(=O)=O)c1,-59.5
18,CCNc1nc(NCC)nc(NS(=O)(=O)c2ccc(N)cc2)n1,22.7
19,C/C=C\C=C\C(=O)N1CC2(CC(c3cccc(NC(=O)COc4ccc(Cl)cc4)c3)=NO2)C[C@H]1C(N)=O (stereo partly drawn),-76.9
20,Cc1nn(C)c(C)c1S(=O)(=O)N(CC(=O)NCCCOC(C)C)c1ccc(C(C)C)cc1,-69.6
21,OCCC1CN(Cc2cnc(-c3cccc4ccccc34)nc2)CCN1C1CCCCC1 (stereo not drawn),-13.2
22,Cc1ccc(CCN2CC(C(=O)NCCCN3CCN(C)CC3)CC2=O)cc1 (stereo not drawn),-8.81

row,SMILES,"hERG current change (%, negative = inhibition) at 10uM [%]"
1,CC1CC(C)CN(C(=O)CCc2ccccc2)C1 (stereo not drawn),-2.16
2,CN(C)C(=O)c1cc(C(=O)c2ccc(F)cc2F)c[nH]1,14.6
3,COc1ccccc1N(CC(O)CN1CCCC1)S(=O)(=O)c1ccccc1 (stereo not drawn),-4.48
4,O=C(CSc1nnc(NC(=O)c2cccc(Cl)c2)s1)NCC1CCCO1 (stereo not drawn),20
5,COc1ccc(S(=O)(=O)N=C2C=C(C)C(=O)C(C)=C2)cc1,-8.48
6,CC(=O)Nc1ccc2c(c1)ncn2-c1ccccc1,3.72
7,CCN(CC(=O)Nc1c(F)cccc1F)C(=O)CCNS(=O)(=O)c1ccc(C)c(C)c1,1.26
8,Nc1cc(N)cc(C(=O)Nc2ccc3c(c2)C(=O)NC3=O)c1,12.1
9,COc1cc2c(cc1OC)-c1c(OC)c(OC)cc3c1C(C2)N(C)CC3 (stereo not drawn),-5.23
10,CC1(C)c2ccccc2N(CC(N)=O)C12C=Cc1ccccc1O2 (stereo not drawn),-26
11,COc1ccc(N2C(=O)CC(NC3CCCCNC3=O)C2=O)cc1 (stereo not drawn),8.59
12,COc1cc(OC)c(CN2CCN(c3ccc(F)cc3)CC2)cc1Br,-70.3
13,Cc1c(NC(=O)c2cnn3cccnc23)c(=O)n(-c2ccccc2)n1C,4.45
14,Cc1cc(C)c(S(=O)(=O)N2CCN(c3ccccc3)CC2)c(C)c1,16.5
15,Cn1c(=NC(=O)c2ccco2)sc2ccccc21,11.6
16,CCC1=NN2C(=N)/C(=C\c3cccn3-c3ccc(C)c(C)c3)C(=O)N=C2S1,-6.32
17,CCOC(=O)c1ccc(NC(=O)CSc2nnc(-c3cccs3)n2CC)cc1,5.69
18,COc1ccc(CNC(=O)CCc2ccc(S(=O)(=O)N3CCCCCC3)cc2)cc1,-54.9
19,COc1ccc(CCNC(=O)c2cc3c(=O)n4cccc(C)c4nc3s2)cc1OC,21.3
20,O=C(c1c(Cl)cccc1Cl)N1CCN(c2cccc3[nH]ccc23)CC1,22.3
21,Cl.OCCCCNCc1ccc(OCc2ccc(Cl)cc2Cl)cc1,-51.6
22,COc1ccc(-c2ccc(SCC(=O)c3ccccc3)nn2)cc1OC,-15.7

row,SMILES,"hERG current change (%, negative = inhibition) at 10uM [%]"
1,CCCCCCSc1cc(C)nc2ncnn12,-42.9
2,Cc1ccc2c(c1)nc(NCCCO)n2C,-3.54
3,O=C(Nc1ccnn1C1CCN(C/C=C/c2ccccc2)CC1)c1ccccc1Cl,-83.8
4,Oc1ccc(Cl)cc1Nc1nc(NCC2CCCO2)c2ccccc2n1 (stereo not drawn),23
5,CCOC(=O)c1cc(-c2ccncc2)nc2c1c(C)nn2C,-14.8
6,O=S(=O)(NC1=NCCC1)c1cccc(NS(=O)(=O)c2ccc(OC(F)(F)F)cc2)c1,1.71
7,CCCCCOC(=O)C1=C(C)NC(=O)NC1c1ccc2c(c1)OCO2 (stereo not drawn),6.41
8,COc1ccc(-c2[nH]ncc2CN2CCSCC2)c(OC)c1,14.7
9,COC(=O)c1ccc(/C=C/C(=O)O)cc1,11.9
10,Cc1nn(C)c(C)c1S(=O)(=O)N(CC(=O)Nc1ccccn1)c1ccc(C(C)C)cc1,-7.4
11,COc1ccc(N2CCOCC2)c(NC(=O)c2ccco2)c1,-73.1
12,COc1ccc(C(=O)NNC(=O)CN(C)S(=O)(=O)c2ccc(Cl)cc2)c(OC)c1OC,-49.7
13,CCN(CCCNC(=O)C1CCC(=O)N1Cc1ccccc1Cl)c1cccc(C)c1 (stereo not drawn),-64.5
14,COc1ccccc1COCC(O)CN1CCCCC1CO.O=C(O)C(=O)O (stereo not drawn),18.6
15,F[B-](F)(F)F.OCCC[NH+]=c1cc(-c2ccccc2)oc2ccc(Cl)cc12,-79.1
16,Cc1nc(SCC(=O)Nc2cccc(C(=O)O)c2)n[nH]1,24.9
17,CCCCNC(=O)CSc1cc(=O)n(C)c2ccccc12,4.11
18,Oc1ccc(-c2cccc(-c3ccc(O)cc3)n2)cc1,15.5
19,CCOc1ccccc1NC(=S)NCCc1ccccc1,4.14
20,COc1ccc(CNC(=O)CCN2C(=O)c3ccncc3C2=O)cc1OC,13
21,COc1ccc(Br)cc1CNc1ccc(S(N)(=O)=O)cc1,-14.1

# From paper PMC4336329 (PLoS ONE, 2015)
